Most compounds without a hit are left out; they make up all but 2% or so of the library.
S1P4 antagonist: antagonists of human S1P4 receptor. O95977. 220,000 compounds, 0.26% hits. inhibition, % at 4.98 µM. S1P4-expressing cells, antagonist mode, reporter read-out; in the data active = inhibition above about 29%;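 also: 0% = wells stimulated with agonist and 100% = vehicle wells without agonist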
EP2 antag: EP2 receptor (human) inhibition | C6 glioma cells expressing human EP2, cAMP TR-FRET; cells stimulated with saturating PGE2 | AID 1422 | 260,000 compounds, 0.52% hits | inhibition, % at 25 µM | P43116;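 active = percent inhibition above 40 after rounding to a whole number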;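 also: rat C6 glioma host cells with rolipram phosphodiesterase inhibitor present; the protocol text gives 20 µM as final concentration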
EP2 mod: EP2 receptor (human) modulation | induction, % at 25 µM | EP2-expressing cells, cAMP HTRF FRET, PGE2 co-stimulation | P43116 | 260,000 compounds, 0.83% hits | AID 940;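 active = compounds whose cAMP rise, as percent of the full-agonist control response, exceeds 60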;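 also: rat C6 glioma line stably carrying human EP2 under a CMV promoter; the protocol text gives 20 µM as final concentration; 100% = response of wells given 1 µM PGE2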
S1P3 antag: antagonists of human S1P3 receptor; Q99500; CHO S1P3 NFAT-BLA reporter, FRET fluorescence, antagonist mode; 170,000 compounds, 0.27% hits; AID 485; inhibition, % at 4.98 µM;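 active = inhibition above the plate cutoff, the mean inhibition of test wells on that plate plus 3 SD, cut at about 28% in these data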;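 also: cells challenged with S1P at its EC80 of 0.8 µM; blue over green emission ratio from cleaved BLA substrate after 4 h stimulation; 0% = S1P-stimulated wells and 100% = unstimulated DMSO-only wells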
Target sequence (Q99500 whole entry, looked up): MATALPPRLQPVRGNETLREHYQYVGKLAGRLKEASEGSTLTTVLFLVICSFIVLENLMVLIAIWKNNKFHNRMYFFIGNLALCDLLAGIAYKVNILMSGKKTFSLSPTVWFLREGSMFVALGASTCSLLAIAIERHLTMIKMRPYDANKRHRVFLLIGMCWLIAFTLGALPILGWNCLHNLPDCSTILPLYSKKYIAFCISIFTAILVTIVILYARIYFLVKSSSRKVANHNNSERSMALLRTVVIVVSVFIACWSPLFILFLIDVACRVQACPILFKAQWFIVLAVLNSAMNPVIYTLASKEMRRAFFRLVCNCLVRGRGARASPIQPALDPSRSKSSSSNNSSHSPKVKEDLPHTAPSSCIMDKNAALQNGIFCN
S1P4 ag: agonists of human S1P4 receptor; activation, % at 4.98 µM; S1P4-expressing cell line, agonist reporter assay; O95977; 220,000 compounds, 0.35% hits; in the data active = activation above about 11%;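 also: 0% = DMSO vehicle and 100% = reference agonist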
Starred values were filed as active, the others as inactive; . = not tested or not shown; ! = not active in a repeat.

SMILES	S1P4 antagonist	EP2 antag	EP2 mod	S1P3 antag	S1P4 ag
Cc1c(C)n(CC(O)CN2CCNCC2)c2ccccc12 (centres undefined)	.	4	-66	.	.
Cc1ccc(NC(=O)COC(=O)c2ccccn2)cc1	.	9	10	.	.
Cc1ccccc1C(=O)OCC#CCSc1nnc(-c2ccncc2)o1	.	10	-30	.	.
Cc1cc(C)c2nc(C(F)(F)F)nc(N3CC(C)OC(C)C3)c2c1 (centres undefined)	-30	.	61*	13	4
Cc1ccc(S(=O)(=O)Nc2ccc(O)c(Sc3ncn[nH]3)c2)cc1	13	9	-54	15	0
COc1cccc(NC(=O)C2CC(=O)N(C)C(=Nc3cccc(F)c3)S2)c1 (centres undefined)	-6	7	-43	9	-2
CCc1nn(CC(=O)NCc2cccnc2)c(=O)c2cc3sc(C)cc3n12	.	.	-22	.	.
CCOC(=O)c1oc2ccc(OC)cc2c1CSc1ccccn1	.	18	62*	.	.
CCN1/C(=C/c2ccc3cccc(C)c3[n+]2CC)Sc2ccccc21	-22	63*!	-69	.	-2
CCn1c(N2CCC(C(=O)NC3CCCC3)CC2)nc2ccccc21	.	.	63*	.	.
CCCCCn1c(Sc2nc3ccccc3s2)nc2c1c(=O)[nH]c(=O)n2C	1	7	63*	-30	-5
O=C1/C(=C/c2ccncc2)SC(=S)N1Nc1ccccc1	1	64*	-37	-18	-3
CC1(C)N=C(N)N=C(N)N1c1cccc(OCc2cccc([N+](=O)[O-])c2)c1	.	47*	10	.	.
CCCc1n[nH]c(=S)n1Cc1ccco1	-9	9	19	7	1
Cc1cc2cccc(C)c2nc1SCC(=O)NC(C)(C)C	.	9	51	.	.
O=C1c2ccccc2C(=O)c2c(NCc3cccnc3)cccc21	7	7	-17	.	0
CC(=O)n1cc(C(C[N+](=O)[O-])SCCN)c2ccccc21 (centres undefined)	-2	50*	-50	.	-1
COc1ccc(-n2nnnc2SCC(N)=O)cc1OC	.	11	-13	.	.
CCc1cc2ccccc2nc1SCC(=O)Nc1ccccc1C	.	19	80*	.	.
COc1ccc(NC(=O)c2ccc(N(C)S(C)(=O)=O)cc2)cc1OC	-9	7	-41	-12	0
CCC(=O)Nc1sc2c(c1C#N)CCCCC2	2	13	62*	.	3
C/C=C/Cn1c(SCc2ccccc2)nc2c1c(=O)[nH]c(=O)n2C	7	10	66*!	8	0
C=CCOc1ccccc1NC(=O)c1ccc2c(c1)nnn2C1CCCCC1	.	2	-40	.	.
CCOC(=O)C(C)On1c(-c2ccc(Cl)cc2)nc2ccc([N+](=O)[O-])cc21 (centres undefined)	-3	5	21	.	0
COCCN1C(=O)C(=O)/C(=C(\O)c2ccc(C)cc2)C1c1cc(OC)ccc1OC (centres undefined)	.	2	-22	.	.
SMILES	S1P4 antagonist	EP2 antag	EP2 mod	S1P3 antag	S1P4 ag
Cc1cccc(-n2c(-c3ccco3)nn(CC(=O)N3CCc4ccccc43)c2=O)n1	.	7	-25	.	.
CC(C)C(=O)c1cc2c(cc1NC(=O)c1cccs1)OCCO2	-13	2	65*	.	-1
O=C(Nc1cc(Cl)ccc1Cl)c1nc2ncccn2n1	.	8	1	.	.
c1ccc(-c2cnc(-c3ccc(-c4ncc(-c5ccccc5)o4)cc3)o2)cc1	.	45*	12	.	.
CCc1cc(N2CCC(CO)CC2)n2nc3nc(C)cc(C)c3c2n1	.	.	6	.	.
O=C1c2ccccc2-c2cc([N+](=O)[O-])c([N+](=O)[O-])cc21	.	64*	-35	.	.
COC(=O)/C=C1\OC(c2ccccc2)=CC1=O	-26	124*	-121	-9	0
Cc1nc2sc3c(c2c2nn(Cc4ccccn4)c(=O)n12)CCC(C)C3 (centres undefined)	.	.	-6	.	.
C=CCNC(=S)NNC(=O)C(CCCC)CC(O)COCC(C)C (centres undefined)	-3	120*	-2	-13	0
Cc1ccc(-n2c(SCC(=O)N3CCCC(C)C3)nnc2-c2ccco2)cc1 (centres undefined)	.	93*	16	.	.
CCCCNC(=O)C1CCN(Cc2ccc(OCc3ccccc3)cc2)CC1	-9	11	-5	.	-1
Cc1cc(C)n(-c2cc(C(C)(C)C)nc3c(-c4ccccc4)cnn23)n1	0	4	0	-11	1
Cc1cc(NC(=O)c2ccc(C)s2)n(-c2nc3ccccc3[nH]2)n1	-4	10	63*	0	3
CCCCC(C)(O)C/C=C/[C@H]1[C@H](O)CC(=O)[C@@H]1CCCCCCC(=O)OC (some centres undefined)	-21	10	97*	-22	2
COCCNC(=O)c1ccc2c(c1)S(=O)(=O)c1ccccc1C2=O	.	13	.	.	.
CCC(C)N=Cc1c(Nc2ccccc2)nc2c(C)cccn2c1=O (centres undefined)	3	0	66*	2	2
O=C(Nc1nc2c(s1)COc1ccccc1-2)c1ncoc1-c1ccc(F)cc1	.	3	-60	.	.
Clc1ccc2c(c1)c1cc(Cl)ccc1n2CN1CCOCC1	-2	2	64*	.	1
O=C(C1CCCC1)N1CCC(Cn2nc(-c3ccccc3)ccc2=O)CC1	.	.	-19	.	.
CC1(C)CC[C@]2(CO)[C@@H](O)C[C@]3(C)C(=CCC4[C@@]5(C)CC[C@H](O)C(C)(C)C5CC[C@]43C)[C@@H]2C1 (some centres undefined)	.	53*	.	.	.
CC1(C)OC(=O)C(=Cc2ccc(-c3ccc(S(N)(=O)=O)cc3)o2)C(=O)O1	7	43*	-88	-10	1
FC(F)(F)c1cc(Oc2ccccc2)nc(-c2ccccn2)n1	-2	9	8	.	-4
O=C1NC(c2ccccc2Cl)C(C(=O)c2ccco2)=C1O (centres undefined)	.	18	12	.	.
CCC(=O)OCCn1c(=O)c2cc3c(=O)n(CCOC(=O)CC)c(=O)c3cc2c1=O	-3	95*	-10	-21	2
Cc1cc(NC(=O)c2cc3n(n2)C(C(F)(F)F)CC(c2ccc(Cl)c(Cl)c2)N3)no1 (centres undefined)	15	4	-23	55*	-1
SMILES	S1P4 antagonist	EP2 antag	EP2 mod	S1P3 antag	S1P4 ag
COc1ccc2c(c1)CC/C2=N\NC(=O)c1ccccc1	-3	4	-5	7	1
Cc1ccccc1Cn1cc(/C=N/n2cnnc2)c2ccccc21	-22	7	64*	-16	0
O=C(COC(=O)[C@@H]1CCCN1S(=O)(=O)c1ccc(Cl)cc1)NC12CC3CC(CC(C3)C1)C2	1	68*	14	-6	1
c1ccc(-c2ccc(-c3nccc4ccccc34)[nH]2)cc1	11	22	-46	24	9
O=c1[nH]c2ccc(Br)cc2c(-c2ccccc2)c1CN1CCOCC1	-11	12	9	-17	0
C=CCSc1nc2c(c(=O)[nH]c(=O)n2C)n1CC(O)COc1ccccc1 (centres undefined)	.	12	6	.	.
O=S(=O)(O)c1ccc(N=Nc2ccc3c(S(=O)(=O)O)cccc3c2O)c2ccccc12	.	56*	-9	.	.
CCOC(=O)c1c(-c2ccccc2)csc1NC(=O)CCN1CCOCC1	-15	6	42	6	0
Cc1ccc2cc(C#N)c(SCC(=O)Nc3cccc(Cl)c3)nc2c1C	.	18	-2	.	.
